According to ChEMBL document CHEMBL3988442, “University of Dundee, Small-Polar-MMV Screening Library” (2021):
Screen size: about 48,000 compounds; about 13,000 (27%) showed an effect of 50% or more. The list shows a part of the results.

System: Wolbachia pipientis
Assay: Anti-Wolbachia Cell-Based Screen
Type: functional
Set-up: scale not given: in the data most compounds retested in dose-response had high values
Conditions: 5 µM

Row | SMILES | Percent Effect [%]
1 | CCn1c(C)nnc1CN(C)C1CCN(CCCSC)C1 (centres undefined) | 119.6
2 | Cc1cc(C)c2[nH]c(=O)c(CN3CCC(O)(CN(C)C)C3)cc2c1 (centres undefined) | -2.791
3 | Cc1ccc(CN2CC[C@@H](N(C)C(C)C)[C@@H]2Cc2ccccc2)o1 | -15.45
4 | COCC(=O)N1CCCN(c2ncnc3c2CCNCC3)CC1 | 1.266
5 | CC(C#N)CNC(=O)Nc1ccc(Br)cc1 (centres undefined) | -11.38
6 | Cn1c(N)nnc1SCc1ccc(Cl)cc1Br | -13.54
7 | NC(=O)c1ccc(N2CCCCC2)c(NC(=O)c2cc(F)ccc2F)c1 | -3.666
8 | COc1ncc(CN2CCCC(c3[nH]ncc3S(C)(=O)=O)C2)cn1 (centres undefined) | 102.2
9 | CC(C)NC(=O)NC[C@H]1OC[C@@H](NCc2ccc(F)cc2)[C@@H]1O | 8.979
10 | Cn1ccnc1CN1CCN(CC(=O)NCc2ccccc2F)CC1 | 129
11 | CC1N(c2cnn(C)c2)C(=O)COC12CCN(c1ncccn1)CC2.O=C(O)C(F)(F)F (centres undefined) | 116.4
12 | NC(=O)c1noc(Cn2ncc3ccccc3c2=O)n1 | -15.29
13 | Cl.Clc1ccc(-c2ccc(C3CNCCO3)nc2)cc1 (centres undefined) | 122.6
14 | NC(=O)C(NC(=O)COCCc1ccccc1)c1ccccc1F (centres undefined) | -15.69
15 | Cn1cc(CN2CC3(CCN(C(=O)c4cscn4)C3)C2)cn1 | 2.986
16 | Cc1cccc(N2CCOCC3(C2)CN(c2cnn(C)c2)C(=O)CO3)n1.O=C(O)C(F)(F)F (centres undefined) | 85
17 | CC(C(=O)NCc1ccc(N2CCNC(=O)C2)cc1)c1cccs1 (centres undefined) | 88.68
18 | Cc1cc(NCc2cc3n(n2)CCCN(C(=O)C2CCC2)C3)nc(N)n1 | 111.3
19 | Cc1ccc(F)c(S(=O)(=O)N2CCCC2c2ccncc2)c1 (centres undefined) | 113.4
20 | Cc1ccc(CCN2CCC(N(C)Cc3noc(C4CC4)n3)C2)cc1 (centres undefined) | 33.43
21 | CCOC(=O)CNC(=O)C1CN(C(=O)c2cnccn2)C1 | 12.27
22 | CCOCc1ncn2c1CN(S(=O)(=O)c1cccs1)CC2 | -7.388
23 | CC(=O)N[C@H]1CCN2C(=O)[C@@H](Cc3c[nH]c4ccccc34)NC(=O)[C@H]12 | -9.075
24 | Cc1cc(CNc2cc(-c3ccoc3C)nn2CCO)c(C)o1 | -24.32

Row | SMILES | Percent Effect [%]
25 | Cc1cc(N(C)Cc2snnc2C)nc(-c2cccnc2)n1 | 5.151
26 | COCC(=O)N1CCC(C(=O)Nc2ccc(C(C)=O)cc2)CC1 | -27.44
27 | CCc1cc(O)n2nc(C3CCN(C(=O)c4ccncc4)CC3)cc2n1 | 121.2
28 | Cc1cccc(C2CCCN2C(=O)CN(C)S(C)(=O)=O)c1C (centres undefined) | -12.58
29 | CCN(C)c1ccc(CNC(=O)c2cc(C(N)=O)cs2)cc1F | -17.75
30 | Cc1cnn(C(C)C2CC2)c1NC(=O)c1ncccc1O (centres undefined) | 16.76
31 | CN(Cc1nc2c(cnn2C)c(=O)[nH]1)Cc1ccc(F)cc1F | -0.6664
32 | Cc1ccc(N2CCc3ncnc(C)c3CC2)nn1 | 98.11
33 | CC(C)N(Cc1cccc(Cl)c1)Cc1nnsc1Cl | 2.005
34 | COCCN1CCOCC12CCN(C(=O)Cc1cccs1)CC2.O=C(O)C(F)(F)F | 7.053
35 | CN(CCOc1ccccc1Cl)S(=O)(=O)N1CCOCC1 | -15.33
36 | O=C1CCCN1CC1CCCCN1C(=O)Nc1cccc(F)c1 (centres undefined) | -9.718
37 | CN(C)Cc1nn(C)c2c1CCN(C(=O)CC1CC1)C2.O=C(O)C(F)(F)F | 5.365
38 | COCC(=O)N(CCC(=O)OC)CC1CCCO1 (centres undefined) | -0.04842
39 | COc1ccc(CN2CCN(CCn3ccnc3)CC2)cc1F | 154.2
40 | COc1c(C)cnc(CN2CCCCC2CCN2CCOCC2)c1C (centres undefined) | 0.5923
41 | CN(CC(N)=O)C(=O)c1cnc(-c2ccc(Cl)s2)s1 | 2.419
42 | CC(C)c1nc2n(n1)CC(NCc1nnc(-c3ccco3)o1)CC2 (centres undefined) | -6.468
43 | CCn1cnnc1CCNC(=O)c1ccc(F)c(Br)c1 | -6.891
44 | CC(C)N1CC[C@H](c2nc3ccc(C(F)(F)F)cc3[nH]2)C1 | -4.029
45 | Cc1nc(C)n(CC2CCCCN2CCCN2CCCC2=O)n1 (centres undefined) | -1.453
46 | Cc1ccc(C(=O)N[C@H]2CN(CCO)C[C@@H]2C2CC2)cc1Cl | 4.454
47 | Cc1nc(CN2CC(=O)N(C)c3ccccc3C2=O)no1 | 7.895
48 | CCC(CC)c1cc(C(=O)N2CCN(C(C#N)C(C)C)CC2)on1 (centres undefined) | -14.62

Row | SMILES | Percent Effect [%]
49 | COCC(NC(=O)c1ccoc1)c1ccc(C)o1 (centres undefined) | -2.661
50 | COC(=O)c1ccoc1CN(C)CC(=O)N(C)C | 115.3
51 | CN1CCc2c(CNc3ncccn3)n[nH]c2C1.O=C(O)C(F)(F)F | -10.34
52 | OCc1cc2ccccc2nc1NC1CC=CC1 | -7.436
53 | CN(C)C(=O)CCC1CCCN(Cc2cccc(-c3ccccn3)c2)C1 (centres undefined) | 9.493
54 | Cc1cc(C(=O)N2CC[C@H]3[C@@H]2CCC(=O)N3c2ccccc2)no1 | -22.73
55 | Cc1cc(F)ccc1-c1ccccc1CC1CNCCNC1=O.Cl (centres undefined) | 140
56 | CCOC(=O)C1(Cc2cccc(OC)c2)CCN(Cc2ccon2)CC1 | 2.808
57 | O=C(NCC(F)F)N1CCC(n2ccc(C(F)(F)F)n2)CC1 | 4.357
58 | Cc1noc(C)c1CC(=O)Nc1ccn(CC(N)=O)n1 | 108.2
59 | CC(C)c1noc(C(C)N2CCN(c3ccc(C#N)cn3)CC2)n1 (centres undefined) | 186.4
60 | OC1(CN2CCCC2)COCCN(c2nccs2)C1 (centres undefined) | -1.349
61 | CCC(O)CN(C)Cc1nnc2ccccn12 (centres undefined) | -1.119
62 | Clc1ccc(CN2CCOC[C@H](Oc3cccnc3)C2)cc1 | -8.51
63 | O=C(c1ccncc1)N1CCCn2nnc(Cn3cccn3)c2C1 | 4.632
64 | NC(=O)CCN(CC(=O)NCc1ccccn1)c1ccc(F)cc1 | 119
65 | Cc1ccc(C(=O)N2CCCC2c2nnc3n2CCCCC3)o1 (centres undefined) | -4.034
66 | Cc1noc(C)c1C(=O)NCc1ccnc(OCC(F)(F)F)c1 | -2.057
67 | O=c1[nH]c(CN2CCN(CC(F)(F)F)CC2)nc2ccccc12 | -9.937
68 | CCn1c(CN(C)C)nnc1C1CCN(Cc2ccc(C)s2)CC1 | -25.38
69 | O=C(c1ncoc1-c1ccco1)N1CCCN(c2nccs2)CC1 | -20.95
70 | Cc1cc(C2CCCN2C(=O)CN2CCc3ccccc32)on1 (centres undefined) | -2.751
71 | NC1CCc2c(ccc(=O)n2Cc2ccncc2)C1 (centres undefined) | -38.16
72 | Cc1c(F)cccc1S(=O)(=O)NCC(C)(C)CC(C)O (centres undefined) | -11.41

Row | SMILES | Percent Effect [%]
73 | O=C(CCc1ncc(-c2ccc(F)cc2)o1)NCCN1CCOCC1 | 3.155
74 | COCCn1ccnc1C1CCN(Cc2ccccc2C#N)CC1 | -0.03291
75 | O=C(NCc1ccco1)[C@H]1C[C@@H]2CCN(c3nncs3)C[C@H]2O1.O=C(O)C(F)(F)F | 106
76 | CC(C)(C)CN(CCC#N)C(=O)Nc1cccc(N2CCNC2=O)c1 | 7.726
77 | O=C(O)C(F)(F)F.c1csc(CN2CCc3ncnc(C4CCOC4)c3CC2)n1 (centres undefined) | 8.568
78 | OCC1(O)CCCN(Cc2ccc(-c3cc[nH]n3)s2)CC1 (centres undefined) | 3.83
79 | CN(C)C(=O)CN1CCC2(COCc3cnc(-c4cccnc4)nc32)C1.O=C(O)C(F)(F)F.O=C(O)C(F)(F)F (centres undefined) | 108.5
80 | Cc1c(I)cccc1C(=O)NCc1ncc[nH]1 | -7.865
81 | Cc1cnc(C(=O)N2CCOCC2c2ccccc2)cn1 (centres undefined) | 87.18
82 | Cc1cnn(CC2CCCN2Cc2coc(-c3cccs3)n2)c1 (centres undefined) | -13.53
83 | CC(NCC1CCN(CCO)CC1)c1cccc(Cl)c1 (centres undefined) | -3.921
84 | CN1CCC2(CCN(CC3CCOCC3)CC2)C1=O.O=C(O)C(F)(F)F | -1.769
85 | Cc1ccc(C)c(C(=O)NCC(c2cccn2C)N2CCCCCC2)c1 (centres undefined) | 114.5
86 | Cc1cn2nc(N3CCCC3Cn3nc(C)cc3C)sc2n1 (centres undefined) | 8.981
87 | CCC(NS(=O)(=O)c1ccc(C(=O)NC2CC2)cc1)c1cnn(C)c1 (centres undefined) | 100.7
88 | Cc1cnn(CC2CCCN2C(=O)c2sccc2-n2cnnn2)c1 (centres undefined) | 107.4
89 | Cc1ncc(CNCC2CCCN2c2cccnn2)s1 (centres undefined) | 6.124
90 | NC(=O)c1cc2c(nc1-c1ccc3c(c1)OCCO3)CCC2 | -8.871
91 | CCN(CC)c1ccc2ccc(C(=O)O)cn12 | -4.44
92 | O=C(Cn1cc(NC(=O)c2ccc(F)cc2F)cn1)NC1CCCC1 | 5.692
93 | OC1(CN2CCCCC2)CCN(c2cc(C(F)(F)F)ccn2)C1 (centres undefined) | 106.3
94 | CCC(C)CNc1ccc2oc(COC)nc2c1 (centres undefined) | -9.605
